# Data taken from article PMC7862700, “An all-to-all approach to the identification of sequence-specific readers for epigenetic DNA modifications on cytosine”.
# Key:
# Assay in all cases: DAPPL (digital affinity profiling via proximity ligation, sequencing); 10 mM Tris-HCl pH 7.5, 50 mM NaCl, 1 mM DTT, 4% glycerol, room temperature, 30 min; GST-TFs on glutathione beads, 16-mer random dsDNA library, 0.1% formaldehyde crosslink after washing; high values mean tight binding
# [1] = target: T1, FLI1 (Homo sapiens, UniProt Q01543 1-452); conditions: protein: recombinant; tags: N-terminal GST; dsDNA, one strand shown
# T1 sequence: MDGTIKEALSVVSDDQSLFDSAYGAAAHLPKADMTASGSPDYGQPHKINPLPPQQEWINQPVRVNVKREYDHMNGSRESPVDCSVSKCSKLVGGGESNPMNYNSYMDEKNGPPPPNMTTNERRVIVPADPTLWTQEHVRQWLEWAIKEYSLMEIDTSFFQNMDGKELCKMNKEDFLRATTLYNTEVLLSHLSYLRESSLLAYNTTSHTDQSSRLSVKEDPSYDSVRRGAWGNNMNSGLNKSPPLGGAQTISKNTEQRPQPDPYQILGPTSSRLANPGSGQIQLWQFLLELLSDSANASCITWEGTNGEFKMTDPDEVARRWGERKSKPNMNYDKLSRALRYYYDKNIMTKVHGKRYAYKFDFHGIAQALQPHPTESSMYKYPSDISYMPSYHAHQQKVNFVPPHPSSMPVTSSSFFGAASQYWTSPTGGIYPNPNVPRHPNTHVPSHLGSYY
# Outline: (§1)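 The binding signal reported is, for every hexamer, its read frequency for a factor over its read frequency for the tag-only sample. Reads came from pools of yeast-expressed, GST-fused human transcription factors on glutathione beads, barcoded with DNA and mixed with that sample, which were incubated with 200 nmole of a random double-stranded 16-mer DNA library in Tris/NaCl/DTT/glycerol buffer at room temperature for 30 min. After washing, the pools were crosslinked with 0.1% formaldehyde, proximity-ligated with BsaI/T4 ligase for 1 h at 37 °C, PCR-amplified and sequenced on an Illumina NextSeq500.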
# [2] = target: T2, ELK1 (Homo sapiens, UniProt P19419 1-428); conditions: protein: recombinant; tags: N-terminal GST; dsDNA, one strand shown
# T2 sequence: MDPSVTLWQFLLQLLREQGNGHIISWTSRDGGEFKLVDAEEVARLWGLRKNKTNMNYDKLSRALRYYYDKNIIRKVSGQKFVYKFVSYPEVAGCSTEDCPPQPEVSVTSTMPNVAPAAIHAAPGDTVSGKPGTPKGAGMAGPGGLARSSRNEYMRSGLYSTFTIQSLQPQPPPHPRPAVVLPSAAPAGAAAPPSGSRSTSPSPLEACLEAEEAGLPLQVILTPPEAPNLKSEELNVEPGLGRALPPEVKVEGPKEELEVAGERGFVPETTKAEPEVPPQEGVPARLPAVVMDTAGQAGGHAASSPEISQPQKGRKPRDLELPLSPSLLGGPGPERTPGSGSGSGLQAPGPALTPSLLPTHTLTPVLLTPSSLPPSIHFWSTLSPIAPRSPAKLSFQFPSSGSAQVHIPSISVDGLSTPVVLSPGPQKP
# Outline: as §1
# [3] = target: T3, GABPA (Homo sapiens, UniProt Q06546 1-454); conditions: protein: recombinant; tags: N-terminal GST; dsDNA, one strand shown
# T3 sequence: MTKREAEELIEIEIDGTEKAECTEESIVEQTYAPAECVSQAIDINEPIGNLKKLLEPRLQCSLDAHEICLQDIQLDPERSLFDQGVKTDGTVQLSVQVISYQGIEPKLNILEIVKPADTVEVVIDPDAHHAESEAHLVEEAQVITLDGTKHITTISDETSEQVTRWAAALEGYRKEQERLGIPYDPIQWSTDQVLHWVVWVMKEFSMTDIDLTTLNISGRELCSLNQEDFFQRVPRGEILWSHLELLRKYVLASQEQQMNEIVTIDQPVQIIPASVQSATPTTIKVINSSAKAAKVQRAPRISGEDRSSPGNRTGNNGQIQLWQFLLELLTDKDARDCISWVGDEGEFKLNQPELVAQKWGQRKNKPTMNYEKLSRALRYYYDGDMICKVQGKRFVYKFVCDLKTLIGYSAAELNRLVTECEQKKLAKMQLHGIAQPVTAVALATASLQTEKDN
# Outline: as §1
# [4] = target: ELF1 (Homo sapiens, UniProt P32519 1-619); conditions: protein: recombinant; tags: N-terminal GST; dsDNA, one strand shown
# Sequence of ELF1 (P32519 whole entry): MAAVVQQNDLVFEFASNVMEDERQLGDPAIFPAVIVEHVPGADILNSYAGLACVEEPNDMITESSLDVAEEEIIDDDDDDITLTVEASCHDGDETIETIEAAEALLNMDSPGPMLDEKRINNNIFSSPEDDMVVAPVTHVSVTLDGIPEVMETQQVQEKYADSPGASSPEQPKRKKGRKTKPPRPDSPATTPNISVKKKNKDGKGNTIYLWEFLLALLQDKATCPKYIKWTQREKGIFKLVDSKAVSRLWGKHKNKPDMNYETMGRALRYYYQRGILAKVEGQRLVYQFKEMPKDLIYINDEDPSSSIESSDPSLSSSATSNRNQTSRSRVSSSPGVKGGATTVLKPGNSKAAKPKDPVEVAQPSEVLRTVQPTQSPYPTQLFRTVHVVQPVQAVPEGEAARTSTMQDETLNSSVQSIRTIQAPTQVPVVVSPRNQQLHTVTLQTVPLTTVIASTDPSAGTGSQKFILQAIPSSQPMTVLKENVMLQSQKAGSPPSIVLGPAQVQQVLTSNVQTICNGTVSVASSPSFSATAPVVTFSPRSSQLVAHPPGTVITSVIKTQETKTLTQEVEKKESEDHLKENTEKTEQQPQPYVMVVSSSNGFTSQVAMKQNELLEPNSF
# Outline: as §1
# [5] = target: T4, EHF (Homo sapiens, UniProt Q9NZC4 1-300); conditions: protein: recombinant; tags: N-terminal GST; dsDNA, one strand shown
# T4 sequence: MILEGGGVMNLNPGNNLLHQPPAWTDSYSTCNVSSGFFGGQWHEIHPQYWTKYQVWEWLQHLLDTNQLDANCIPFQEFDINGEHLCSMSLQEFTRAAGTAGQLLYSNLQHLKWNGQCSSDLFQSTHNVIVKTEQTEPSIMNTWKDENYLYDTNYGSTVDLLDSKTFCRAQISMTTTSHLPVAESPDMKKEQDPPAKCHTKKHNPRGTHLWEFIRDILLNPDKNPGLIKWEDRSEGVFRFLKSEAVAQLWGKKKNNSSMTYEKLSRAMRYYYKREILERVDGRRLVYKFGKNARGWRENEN
# Outline: as §1
# [6] = target: SPI1 (Homo sapiens, UniProt P17947 1-270); conditions: protein: recombinant; tags: N-terminal GST; dsDNA, one strand shown
# Outline: as §1
# [7] = target: SPIB (Homo sapiens, UniProt Q01892 1-262); conditions: protein: recombinant; tags: N-terminal GST; dsDNA, one strand shown
# Sequence of SPIB (Q01892 whole entry): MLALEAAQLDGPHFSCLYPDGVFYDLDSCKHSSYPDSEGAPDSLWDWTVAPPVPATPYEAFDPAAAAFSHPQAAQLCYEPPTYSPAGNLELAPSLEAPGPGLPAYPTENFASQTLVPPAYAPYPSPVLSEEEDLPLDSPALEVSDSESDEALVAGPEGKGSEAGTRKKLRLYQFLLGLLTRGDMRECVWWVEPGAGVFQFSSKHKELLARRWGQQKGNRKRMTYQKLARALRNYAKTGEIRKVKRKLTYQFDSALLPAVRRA
# Outline: as §1
# [8] = target: T5, ELK3 (Homo sapiens, UniProt P41970 1-407); conditions: protein: recombinant; tags: N-terminal GST; dsDNA, one strand shown
# T5 sequence: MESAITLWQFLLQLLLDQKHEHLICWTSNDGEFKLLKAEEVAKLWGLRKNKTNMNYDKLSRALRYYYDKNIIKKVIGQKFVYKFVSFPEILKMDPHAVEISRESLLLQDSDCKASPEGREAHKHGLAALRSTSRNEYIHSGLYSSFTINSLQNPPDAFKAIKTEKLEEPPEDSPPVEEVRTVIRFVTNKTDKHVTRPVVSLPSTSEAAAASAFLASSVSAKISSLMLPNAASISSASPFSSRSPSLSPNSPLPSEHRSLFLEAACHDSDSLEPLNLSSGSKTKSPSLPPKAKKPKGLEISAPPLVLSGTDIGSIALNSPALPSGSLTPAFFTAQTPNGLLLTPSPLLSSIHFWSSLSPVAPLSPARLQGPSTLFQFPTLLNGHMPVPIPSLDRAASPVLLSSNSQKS
# Outline: as §1
# [9] = target: T6, FEV (Homo sapiens, UniProt Q99581 1-238); conditions: protein: recombinant; tags: N-terminal GST; dsDNA, one strand shown
# T6 sequence: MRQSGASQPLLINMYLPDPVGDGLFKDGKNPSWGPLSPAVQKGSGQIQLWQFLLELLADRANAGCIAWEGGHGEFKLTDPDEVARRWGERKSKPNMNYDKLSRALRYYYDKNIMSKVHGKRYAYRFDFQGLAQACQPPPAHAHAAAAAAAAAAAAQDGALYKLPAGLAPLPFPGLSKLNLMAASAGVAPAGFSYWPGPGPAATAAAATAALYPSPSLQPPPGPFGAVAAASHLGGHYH
# Outline: as §1
# [10] = target: ETV5 (Homo sapiens, UniProt P41161 1-510); conditions: protein: recombinant; tags: N-terminal GST; dsDNA, one strand shown
# Sequence of ETV5 (P41161 whole entry): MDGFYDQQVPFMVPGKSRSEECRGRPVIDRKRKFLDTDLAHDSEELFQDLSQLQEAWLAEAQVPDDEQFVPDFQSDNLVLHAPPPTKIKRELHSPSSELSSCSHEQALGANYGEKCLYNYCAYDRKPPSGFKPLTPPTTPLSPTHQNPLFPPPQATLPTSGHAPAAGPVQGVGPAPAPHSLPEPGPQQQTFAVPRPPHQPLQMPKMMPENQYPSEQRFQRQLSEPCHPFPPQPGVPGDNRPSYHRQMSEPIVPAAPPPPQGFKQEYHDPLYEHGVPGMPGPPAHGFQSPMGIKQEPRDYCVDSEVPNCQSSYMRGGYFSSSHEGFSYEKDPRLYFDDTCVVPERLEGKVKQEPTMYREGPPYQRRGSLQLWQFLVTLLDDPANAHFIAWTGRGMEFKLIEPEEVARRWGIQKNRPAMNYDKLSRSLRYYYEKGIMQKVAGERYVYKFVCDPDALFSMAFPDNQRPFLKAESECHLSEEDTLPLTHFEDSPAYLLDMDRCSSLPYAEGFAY
# Outline: as §1
# [11] = target: HSF1 (Homo sapiens, UniProt Q00613 1-529); conditions: protein: recombinant; tags: N-terminal GST; chain copies: 3; dsDNA, one strand shown
# Sequence of HSF1 (Q00613 whole entry): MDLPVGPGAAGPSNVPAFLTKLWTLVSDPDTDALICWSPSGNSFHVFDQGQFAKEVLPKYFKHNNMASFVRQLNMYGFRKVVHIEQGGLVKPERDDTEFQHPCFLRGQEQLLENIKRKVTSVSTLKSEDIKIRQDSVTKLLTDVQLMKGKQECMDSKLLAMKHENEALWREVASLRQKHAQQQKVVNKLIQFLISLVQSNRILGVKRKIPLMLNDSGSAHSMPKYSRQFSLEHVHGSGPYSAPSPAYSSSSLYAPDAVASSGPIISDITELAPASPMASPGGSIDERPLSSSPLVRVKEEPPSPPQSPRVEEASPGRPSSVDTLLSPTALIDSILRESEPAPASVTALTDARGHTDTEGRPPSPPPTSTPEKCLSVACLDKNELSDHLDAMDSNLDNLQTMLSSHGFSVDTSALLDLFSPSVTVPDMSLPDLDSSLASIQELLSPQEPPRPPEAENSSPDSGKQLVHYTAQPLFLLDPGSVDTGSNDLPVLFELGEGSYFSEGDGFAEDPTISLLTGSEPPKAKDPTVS
# Outline: as §1
# [12] = target: T7, SPIC (Homo sapiens, UniProt Q8N5J4 1-248); conditions: protein: recombinant; tags: N-terminal GST; dsDNA, one strand shown
# T7 sequence: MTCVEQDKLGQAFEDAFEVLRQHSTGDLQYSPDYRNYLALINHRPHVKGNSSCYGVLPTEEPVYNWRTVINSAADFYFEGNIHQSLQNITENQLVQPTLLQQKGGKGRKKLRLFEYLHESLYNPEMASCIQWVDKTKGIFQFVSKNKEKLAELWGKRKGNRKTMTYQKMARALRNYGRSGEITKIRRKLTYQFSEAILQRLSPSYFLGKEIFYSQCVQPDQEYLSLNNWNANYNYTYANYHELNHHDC
# Outline: as §1
# [13] = target: ELF4 (Homo sapiens, UniProt Q99607 1-663); conditions: protein: recombinant; tags: N-terminal GST; dsDNA, one strand shown
# Sequence of ELF4 (Q99607 whole entry): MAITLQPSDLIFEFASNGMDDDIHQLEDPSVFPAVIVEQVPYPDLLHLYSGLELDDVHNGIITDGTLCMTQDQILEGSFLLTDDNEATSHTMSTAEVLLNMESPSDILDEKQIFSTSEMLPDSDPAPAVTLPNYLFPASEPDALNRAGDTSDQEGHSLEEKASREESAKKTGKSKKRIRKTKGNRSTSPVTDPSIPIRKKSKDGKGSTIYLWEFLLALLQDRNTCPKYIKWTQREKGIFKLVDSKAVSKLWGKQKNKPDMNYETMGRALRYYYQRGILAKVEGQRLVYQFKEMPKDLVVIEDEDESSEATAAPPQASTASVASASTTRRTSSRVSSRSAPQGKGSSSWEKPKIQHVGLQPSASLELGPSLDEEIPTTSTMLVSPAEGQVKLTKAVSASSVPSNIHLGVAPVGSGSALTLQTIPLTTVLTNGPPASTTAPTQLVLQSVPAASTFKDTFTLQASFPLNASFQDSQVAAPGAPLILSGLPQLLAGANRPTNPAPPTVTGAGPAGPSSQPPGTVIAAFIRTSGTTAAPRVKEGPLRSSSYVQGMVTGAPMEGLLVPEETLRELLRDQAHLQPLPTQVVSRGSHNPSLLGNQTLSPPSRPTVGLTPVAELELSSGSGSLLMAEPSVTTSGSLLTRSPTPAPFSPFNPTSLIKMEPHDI
# Outline: as §1
# [14] = target: T8, ELK4 (Homo sapiens, UniProt P28324-2 1-405); conditions: protein: recombinant; tags: N-terminal GST; dsDNA, one strand shown
# T8 sequence: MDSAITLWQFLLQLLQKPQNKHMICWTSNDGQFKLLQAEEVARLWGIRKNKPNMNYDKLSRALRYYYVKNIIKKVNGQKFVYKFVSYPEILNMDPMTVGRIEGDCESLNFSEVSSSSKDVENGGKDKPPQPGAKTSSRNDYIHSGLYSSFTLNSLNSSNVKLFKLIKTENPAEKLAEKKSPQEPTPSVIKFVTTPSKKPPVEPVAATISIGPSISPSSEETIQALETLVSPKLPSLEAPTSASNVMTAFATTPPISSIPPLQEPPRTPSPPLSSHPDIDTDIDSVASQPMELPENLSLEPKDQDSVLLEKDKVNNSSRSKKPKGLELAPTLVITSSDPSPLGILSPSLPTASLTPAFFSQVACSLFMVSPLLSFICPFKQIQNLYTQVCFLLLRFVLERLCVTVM
# Outline: as §1
# [15] = target: T9, ETV2 (Homo sapiens, UniProt O00321 1-342); conditions: protein: recombinant; tags: N-terminal GST; dsDNA, one strand shown
# T9 sequence: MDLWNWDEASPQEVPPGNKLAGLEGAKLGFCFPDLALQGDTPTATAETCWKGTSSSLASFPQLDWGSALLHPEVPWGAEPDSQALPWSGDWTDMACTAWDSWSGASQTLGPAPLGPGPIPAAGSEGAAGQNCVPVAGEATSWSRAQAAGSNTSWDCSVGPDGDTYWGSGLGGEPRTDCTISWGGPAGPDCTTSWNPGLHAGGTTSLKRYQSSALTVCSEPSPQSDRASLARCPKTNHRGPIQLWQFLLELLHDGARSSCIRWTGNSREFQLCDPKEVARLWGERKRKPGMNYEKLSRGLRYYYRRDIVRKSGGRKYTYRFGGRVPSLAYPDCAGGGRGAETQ
# Outline: as §1
# [16] = target: T10, ELF3 (Homo sapiens, UniProt P78545 1-371); conditions: protein: recombinant; tags: N-terminal GST; dsDNA, one strand shown
# T10 sequence: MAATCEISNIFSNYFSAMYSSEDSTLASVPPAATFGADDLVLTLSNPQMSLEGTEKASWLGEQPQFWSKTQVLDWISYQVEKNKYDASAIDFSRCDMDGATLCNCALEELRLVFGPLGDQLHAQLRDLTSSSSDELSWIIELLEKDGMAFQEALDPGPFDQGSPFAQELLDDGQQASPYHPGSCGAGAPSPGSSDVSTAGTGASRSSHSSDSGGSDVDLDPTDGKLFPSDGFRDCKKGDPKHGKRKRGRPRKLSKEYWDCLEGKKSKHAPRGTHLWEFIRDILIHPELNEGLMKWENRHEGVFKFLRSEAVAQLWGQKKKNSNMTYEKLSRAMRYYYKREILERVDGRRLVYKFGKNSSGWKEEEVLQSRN
# Outline: as §1
# [17] = target: CRX (Homo sapiens, UniProt O43186 1-299); conditions: protein: recombinant; tags: N-terminal GST; dsDNA, one strand shown
# Sequence of CRX (O43186 whole entry): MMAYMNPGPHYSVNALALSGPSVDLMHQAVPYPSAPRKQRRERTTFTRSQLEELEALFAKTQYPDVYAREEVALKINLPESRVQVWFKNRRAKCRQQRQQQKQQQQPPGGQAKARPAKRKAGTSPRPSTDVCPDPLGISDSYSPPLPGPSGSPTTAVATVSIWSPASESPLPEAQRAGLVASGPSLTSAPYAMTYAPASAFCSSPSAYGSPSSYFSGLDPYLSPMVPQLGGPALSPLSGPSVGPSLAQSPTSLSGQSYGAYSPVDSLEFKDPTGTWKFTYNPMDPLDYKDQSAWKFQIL
# Outline: as §1
# [18] = target: ETV1 (Homo sapiens, UniProt P50549 1-477); conditions: protein: recombinant; tags: N-terminal GST; dsDNA, one strand shown
# Sequence of ETV1 (P50549 whole entry): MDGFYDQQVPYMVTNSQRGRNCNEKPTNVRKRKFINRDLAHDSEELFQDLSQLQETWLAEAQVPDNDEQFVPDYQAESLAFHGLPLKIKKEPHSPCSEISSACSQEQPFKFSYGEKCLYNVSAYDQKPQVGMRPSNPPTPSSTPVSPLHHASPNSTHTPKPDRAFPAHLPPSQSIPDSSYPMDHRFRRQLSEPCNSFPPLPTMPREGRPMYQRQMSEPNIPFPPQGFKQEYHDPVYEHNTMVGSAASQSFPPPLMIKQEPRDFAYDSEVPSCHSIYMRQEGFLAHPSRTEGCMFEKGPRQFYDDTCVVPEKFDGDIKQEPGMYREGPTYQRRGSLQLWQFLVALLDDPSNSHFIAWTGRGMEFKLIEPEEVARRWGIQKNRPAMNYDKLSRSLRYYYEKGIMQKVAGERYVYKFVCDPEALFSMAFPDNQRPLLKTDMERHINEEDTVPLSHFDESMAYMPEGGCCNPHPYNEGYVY
# Outline: as §1
sequence,measurement,setting,value
AAAAGT,binding signal,[1],"1.02 fold enrichment (6-mer frequency, TF over GST control)"
same,binding signal,[2],"1.1 fold enrichment (6-mer frequency, TF over GST control)"
same,binding signal,[3],"1.08 fold enrichment (6-mer frequency, TF over GST control)"
same,binding signal,[4],"1.01 fold enrichment (6-mer frequency, TF over GST control)"
same,binding signal,[5],"1.1 fold enrichment (6-mer frequency, TF over GST control)"
same,binding signal,[6],"1.06 fold enrichment (6-mer frequency, TF over GST control)"
same,binding signal,[7],"1.12 fold enrichment (6-mer frequency, TF over GST control)"
same,binding signal,[8],"1.06 fold enrichment (6-mer frequency, TF over GST control)"
same,binding signal,[9],"1.04 fold enrichment (6-mer frequency, TF over GST control)"
same,binding signal,[10],"1.06 fold enrichment (6-mer frequency, TF over GST control)"
same,binding signal,[11],"1.06 fold enrichment (6-mer frequency, TF over GST control)"
same,binding signal,[12],"1.1 fold enrichment (6-mer frequency, TF over GST control)"
same,binding signal,[13],"1.1 fold enrichment (6-mer frequency, TF over GST control)"
same,binding signal,[14],"1.24 fold enrichment (6-mer frequency, TF over GST control)"
same,binding signal,[15],"1.03 fold enrichment (6-mer frequency, TF over GST control)"
same,binding signal,[16],"1.12 fold enrichment (6-mer frequency, TF over GST control)"
same,binding signal,[17],"1.09 fold enrichment (6-mer frequency, TF over GST control)"
same,binding signal,[18],"1.13 fold enrichment (6-mer frequency, TF over GST control)"
